# Screens deposited in PubChem by National Center for Advancing Translational Sciences (NCATS).
# Compounds with a hit are over-represented: about 5.5% of the library has one in this group of screens.
# FBPA coupling cs: counter-screen for Giardia aldolase inhibitors: coupling enzyme system; coupling enzyme system counterscreen, AmpLite Red fluorescence; activity change, negative = inhibition, % at 58.2 µM, hits read low; 290,000 tested, 0.67% active; AID 2472; in the data active = activity change below about -30%
#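 First, compound is pin-transferred into glyceraldehyde-3-phosphate coupling-enzyme reagent at 57.5 uM final and held 10 min at RT. Next, substrate, coupling system and AmpLite Red are added. After 20 min RT, fluorescence (525/598 nm) is read.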
# Sfp inh: inhibitors of Bacillus subtilis Sfp phosphopantetheinyl transferase; Q9F4F7; Biochemical Sfp PPTase activity, qHTS; Potency, µM, inactives show largest response in the series, negative = inhibition, usual class: inhibitors; 310,000 tested, 3.5% active; AID 1490;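 note: the enzyme is Sfp with the accession as filed and its product quenches rhodamine fluorescence; potency is the fitted concentration of half-maximal effect; 0% = enzyme reaction without inhibitor and -100% = no enzyme wells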
#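 Fluorescence-quenching assay with 15 nM Sfp, 5 uM rhodamine-CoA and 12.5 uM BHQ-2-labelled ybbR peptide in pH 7.6 Hepes/MgCl2 buffer. Enzyme was pre-incubated with compound for 15 min at room temperature. Rate was taken from the 30-min fluorescence change (525/598 nm).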
# ELG1 repair inh: inhibitors of ELG1-dependent DNA repair in HEK293T cells | HEK293T ELG1-luciferase reporter, luminescence, 16 h; DNA damage induced by 5-fluorouridine | Potency, µM (titrated, usually from 46.1 µM), without a hit: at the top dose activity change, negative = inhibition, usual class: inhibitors | 330,000 tested, 2.3% active; note: potency is the fitted concentration of half-maximal effect; nearly all actives have a fitted effect of over 55% in size
#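 Luminescence from the luciferase reporter, measured 30 min after ONE-Glo reagent at room temperature, was the read-out. Beforehand, 2,000 cells per well were exposed for 16 hr at 37 °C to 5-fluorouridine together with compound or vehicle.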
# Giardia killer: kills Giardia lamblia. Giardia lamblia trophozoite viability. activity change, % at 7.66 µM, hits read low. 340,000 tested, 0.15% active. AID 540267; in the data active = activity change below about -80%; inconclusive = between about -30% and that limit;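 note: parasites exposed to compound for two days anaerobically before the ATP read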
#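 Media and compound were dispensed first, then trophozoites at 100 cells/well; plates sat 48 hrs at 37 deg C without oxygen before ATP luminescence reagent was added and read after 15-30 min at room temperature.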
# * marks the source's active call; other numbers are inactive results; ? = inconclusive; · = no result given. Unless noted, calls come from the whole dose curve; as a rule, active = well fitted curve in the direction sought with a large enough effect; inconclusive = small, poorly fitted or top-dose-only effect, or another doubt; inactive = no such curve, though single readings can be large; an effect the other way counts as inactive or inconclusive. Unless noted, % is set by controls: 0 for no effect and ±100 for the full control effect.
SMILES,FBPA coupling cs,Sfp inh,ELG1 repair inh,Giardia killer
CC1(C)CC(=O)C(C(c2ccc(F)cc2)C2C(=O)CC(C)(C)CC2=O)C(=O)C1,4,-33%,7%,4
COc1cc(S(=O)(=O)N2CCCCCC2)ccc1-n1cnnn1,0,45µM*,-1%,12
CCCc1nnc(SCC(=O)NC2CCCC2)n1CCOC,3,11%,-5%,10
O=C(CCS(=O)(=O)c1ccc(Cl)cc1)Nc1nc(-c2cccnc2)cs1,-2,3%,?,0
NS(=O)(=O)c1ccc(NC(=S)N2CCC(O)CC2)cc1,-1,45µM*,6%,6
CC1CCN(C(=O)c2ccc3c(c2NCCO)C(=O)c2ccccc2C3=O)CC1,-3,-16%,?,-27
CCOC(=O)c1ccc(NC(=O)CSc2nnc(CCc3ccc(C)o3)n2-c2ccccc2)cc1,1,16µM*,-7%,-4
CC(=O)OC[C@@H]1O[C@@H](O/N=C2/C[C@@H](O)[C@@H](O)[C@@H]3[C@@H]4C(=O)N(Cc5ccc6c(c5)OCO6)C(=O)[C@H]4CC[C@@H]23)[C@H](OC(C)=O)[C@H](OC(C)=O)[C@@H]1OC(C)=O,2,7%,·,·
CNc1oc(-c2ccc(C)cc2)nc1P(=O)(c1ccccc1)c1ccccc1,-7,56µM*,-2%,-12
CCOC(=O)c1sc(S(C)=O)c2c1CCc1conc1-2 (configuration not stated),-1,40µM*,-10%,-10
CCOc1ccc(S(=O)(=O)N2CCCC(C(=O)Nc3cccc(C)c3)C2)cc1 (configuration not stated),1,20%,?,-10
Nc1ncnc2c1nc(Br)n2C1OC(CO)C(O)C1O (configuration not stated),0,-2%,·,·
NS(=O)(=O)c1ccc(NC(=S)NC2CCCCCC2)cc1,0,25µM*,1%,-7
COc1ccc(C2=Nn3c(nnc3-c3cccc(OC)c3OC)SC2)cc1,3,3%,·,·
CC1=N/C(=C\c2ccc([N+](=O)[O-])cc2)C(=O)N1c1cc(Cl)ccc1C,2,56µM*,3%,-11
O=[N+]([O-])c1nn(-c2ccccc2)[n+]([O-])c1N1CCN(c2ccccc2)CC1,3,19%,0%,-81*
c1ccc2c(c1)nc(N1CCOCC1)c1c3ccccc3[nH]c21,-45*,?,?,-17
COc1cccc(-c2ccc3ncnc(N4CCN(C)CC4)c3c2)c1,0,18%,·,·
Cc1c(C(=O)Nc2cccc(Cl)c2)oc2ccc(S(=O)(=O)N3CCC4(CC3)OCCO4)cc12,-9,?,9.2µM*,-23
O=C(c1csnn1)N1CCC[C@@]2(CCN(Cc3cc(C(F)(F)F)cc(C(F)(F)F)c3)C2)C1,1,7%,·,·
CC(=O)c1c(C)[nH]c(C(=O)OCC(=O)Nc2ccc(Cl)cc2[N+](=O)[O-])c1C,0,-6%,3.7µM*,-27
CCCNC(=O)c1ccc(N2CCC3(CC2)CC(c2cccc(Br)c2)=NO3)c(NC(=O)c2ccc(Br)cc2)c1,·,·,-26%,-7
CCOc1ccc2nc(Cl)c(C3CC(c4ccco4)=NN3S(=O)(=O)c3ccccc3)cc2c1 (configuration not stated),-5,26%,0%,-2
CC(C)n1cc(CN2CCCC(CNS(=O)(=O)c3cccc4cccnc34)C2)cn1 (configuration not stated),3,3%,19%,-1
O=C(CN1C(=O)NC2(CCCCC2)C1=O)Nc1ccc2c(c1)OCCCO2,·,·,?,1
SMILES,FBPA coupling cs,Sfp inh,ELG1 repair inh,Giardia killer
O=C(c1ccccc1)N1CCCC(c2ccc(Cl)cc2)=N1,5,79µM*,5%,-11
Cc1cc(C)c(NC(=O)COC(=O)CSc2ccc(Br)cc2C)c(C)c1,0,-5%,1%,10
Cc1ccccc1Nc1nc(CSc2nnc(-c3ccoc3C)n2C)cs1,0,20µM*,10%,-8
c1ccc2c(Nc3nc(N4CCOCC4)c4ccccc4n3)cccc2c1,4,-17%,23µM*,6
CS(=O)(=O)c1ccc(Cl)c(NC(=O)COC(=O)CCN2C(=O)C3CC=CCC3C2=O)c1 (configuration not stated),·,·,·,-11
CCOC(=O)c1cnc(SC2CC(=O)N(c3ccccc3)C2=O)nc1N (configuration not stated),4,6%,-2%,23
